Test [1] addresses T1, Inhibitor of nuclear factor kappa-B kinase subunit epsilon (Homo sapiens) (UniProt Q14164).
T1 sequence (whole entry): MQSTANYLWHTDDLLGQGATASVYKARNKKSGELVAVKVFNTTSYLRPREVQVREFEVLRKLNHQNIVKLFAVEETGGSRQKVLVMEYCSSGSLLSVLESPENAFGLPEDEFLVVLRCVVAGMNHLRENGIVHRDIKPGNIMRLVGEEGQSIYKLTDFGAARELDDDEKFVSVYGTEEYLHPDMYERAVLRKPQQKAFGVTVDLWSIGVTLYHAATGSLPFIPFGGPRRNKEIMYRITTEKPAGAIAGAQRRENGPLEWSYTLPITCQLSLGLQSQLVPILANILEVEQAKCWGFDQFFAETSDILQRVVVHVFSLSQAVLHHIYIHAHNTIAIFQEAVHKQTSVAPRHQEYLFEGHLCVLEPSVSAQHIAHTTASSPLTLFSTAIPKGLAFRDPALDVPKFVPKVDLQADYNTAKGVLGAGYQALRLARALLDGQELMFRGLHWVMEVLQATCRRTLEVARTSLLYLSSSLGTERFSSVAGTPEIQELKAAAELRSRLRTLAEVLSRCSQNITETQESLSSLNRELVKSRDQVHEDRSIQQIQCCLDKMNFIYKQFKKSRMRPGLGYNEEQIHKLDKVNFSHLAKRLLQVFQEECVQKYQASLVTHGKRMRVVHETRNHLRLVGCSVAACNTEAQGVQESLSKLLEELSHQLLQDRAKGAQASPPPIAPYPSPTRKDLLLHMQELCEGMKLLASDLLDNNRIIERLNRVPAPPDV
Particulars: at 1 µM.

The target of test [2] is T2, Serine/threonine-protein kinase Nek1 (Homo sapiens) (UniProt Q96PY6).
T2 sequence (whole entry): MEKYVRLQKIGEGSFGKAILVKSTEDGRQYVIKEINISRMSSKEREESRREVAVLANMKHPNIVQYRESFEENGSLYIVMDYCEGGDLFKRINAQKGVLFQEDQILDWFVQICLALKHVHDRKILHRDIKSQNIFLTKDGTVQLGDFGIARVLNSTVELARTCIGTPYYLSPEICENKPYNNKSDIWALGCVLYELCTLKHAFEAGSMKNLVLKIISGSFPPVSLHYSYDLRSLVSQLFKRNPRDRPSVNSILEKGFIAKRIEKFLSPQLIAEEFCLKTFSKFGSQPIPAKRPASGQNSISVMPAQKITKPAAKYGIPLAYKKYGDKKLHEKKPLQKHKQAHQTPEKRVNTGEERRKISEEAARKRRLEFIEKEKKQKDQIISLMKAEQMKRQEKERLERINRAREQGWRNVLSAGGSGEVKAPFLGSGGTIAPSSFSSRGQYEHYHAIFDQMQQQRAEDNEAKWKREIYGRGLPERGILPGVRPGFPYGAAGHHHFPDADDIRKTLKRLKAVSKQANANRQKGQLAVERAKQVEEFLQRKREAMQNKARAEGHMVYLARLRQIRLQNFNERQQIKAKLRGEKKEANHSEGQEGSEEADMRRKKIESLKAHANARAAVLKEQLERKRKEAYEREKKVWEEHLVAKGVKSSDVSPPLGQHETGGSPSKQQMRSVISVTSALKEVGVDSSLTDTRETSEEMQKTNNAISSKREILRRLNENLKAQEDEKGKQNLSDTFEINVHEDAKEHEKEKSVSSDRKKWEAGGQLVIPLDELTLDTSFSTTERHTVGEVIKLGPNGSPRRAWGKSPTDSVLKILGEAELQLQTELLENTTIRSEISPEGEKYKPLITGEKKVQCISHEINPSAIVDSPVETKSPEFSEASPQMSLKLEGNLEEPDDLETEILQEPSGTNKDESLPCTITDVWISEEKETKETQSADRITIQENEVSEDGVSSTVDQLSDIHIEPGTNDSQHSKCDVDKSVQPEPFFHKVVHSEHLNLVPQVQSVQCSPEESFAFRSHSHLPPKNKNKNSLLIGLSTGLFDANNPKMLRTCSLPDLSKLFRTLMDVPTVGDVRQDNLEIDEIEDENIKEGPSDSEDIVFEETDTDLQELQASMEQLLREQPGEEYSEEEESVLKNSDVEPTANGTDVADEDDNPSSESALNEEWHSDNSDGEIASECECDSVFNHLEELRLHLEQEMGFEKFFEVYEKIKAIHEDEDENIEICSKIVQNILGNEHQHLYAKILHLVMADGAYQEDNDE
The note with it: at 0.1 µM.

Test [3] concerns the target T2, Serine/threonine-protein kinase Nek1 (Homo sapiens). Particulars: at 1 µM.
The target of test [4] is T3, Serine/threonine-protein kinase Nek2 (Homo sapiens) (UniProt P51955).
T3 sequence (whole entry): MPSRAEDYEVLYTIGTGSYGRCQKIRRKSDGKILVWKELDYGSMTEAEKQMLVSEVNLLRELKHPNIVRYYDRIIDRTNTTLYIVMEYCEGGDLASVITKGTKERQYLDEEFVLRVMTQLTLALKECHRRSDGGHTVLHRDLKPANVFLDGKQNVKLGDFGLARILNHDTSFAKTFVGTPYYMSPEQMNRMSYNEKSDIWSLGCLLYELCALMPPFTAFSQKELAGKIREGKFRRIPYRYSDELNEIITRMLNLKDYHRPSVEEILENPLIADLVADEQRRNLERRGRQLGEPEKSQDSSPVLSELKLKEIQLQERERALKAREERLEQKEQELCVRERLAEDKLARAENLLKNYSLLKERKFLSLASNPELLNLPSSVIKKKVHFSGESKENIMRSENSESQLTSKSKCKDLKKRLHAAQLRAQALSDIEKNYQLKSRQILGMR
Particulars: at 0.1 µM.

The target of test [5] is T3, Serine/threonine-protein kinase Nek2 (Homo sapiens). Particulars: at 1 µM.
For test [6], the target named is Serine/threonine-protein kinase Nek6 (Homo sapiens) (UniProt Q9HC98). The note with it: at 0.1 µM.
Sequence of Serine/threonine-protein kinase Nek6 (Homo sapiens) (Q9HC98 whole entry): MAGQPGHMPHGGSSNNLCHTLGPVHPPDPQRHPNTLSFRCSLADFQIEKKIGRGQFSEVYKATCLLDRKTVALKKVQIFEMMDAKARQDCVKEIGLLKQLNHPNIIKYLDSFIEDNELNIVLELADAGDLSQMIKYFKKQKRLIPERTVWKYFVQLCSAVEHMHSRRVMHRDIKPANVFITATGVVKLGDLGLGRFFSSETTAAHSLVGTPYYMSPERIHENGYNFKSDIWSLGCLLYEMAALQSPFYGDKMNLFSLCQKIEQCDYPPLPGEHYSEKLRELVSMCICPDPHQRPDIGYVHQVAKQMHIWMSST
For test [7] the target is unchanged. Particulars: at 1 µM.
In test [8] the target is Serine/threonine-protein kinase Nek7 (Homo sapiens) (UniProt Q8TDX7). Particulars: at 0.1 µM.
Sequence of Serine/threonine-protein kinase Nek7 (Homo sapiens) (Q8TDX7 whole entry, looked up): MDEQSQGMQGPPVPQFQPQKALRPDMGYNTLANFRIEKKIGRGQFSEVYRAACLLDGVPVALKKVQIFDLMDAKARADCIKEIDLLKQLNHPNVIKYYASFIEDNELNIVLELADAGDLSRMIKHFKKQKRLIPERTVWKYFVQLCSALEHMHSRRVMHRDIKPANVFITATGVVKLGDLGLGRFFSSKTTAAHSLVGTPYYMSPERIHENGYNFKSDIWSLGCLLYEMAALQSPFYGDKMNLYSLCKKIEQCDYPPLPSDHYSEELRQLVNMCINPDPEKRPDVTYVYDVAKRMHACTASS
For test [9] the target is unchanged. The note with it: at 1 µM.
Test [10] addresses T4, Serine/threonine-protein kinase Nek9 (Homo sapiens) (UniProt Q8TD19).
T4 sequence (whole entry): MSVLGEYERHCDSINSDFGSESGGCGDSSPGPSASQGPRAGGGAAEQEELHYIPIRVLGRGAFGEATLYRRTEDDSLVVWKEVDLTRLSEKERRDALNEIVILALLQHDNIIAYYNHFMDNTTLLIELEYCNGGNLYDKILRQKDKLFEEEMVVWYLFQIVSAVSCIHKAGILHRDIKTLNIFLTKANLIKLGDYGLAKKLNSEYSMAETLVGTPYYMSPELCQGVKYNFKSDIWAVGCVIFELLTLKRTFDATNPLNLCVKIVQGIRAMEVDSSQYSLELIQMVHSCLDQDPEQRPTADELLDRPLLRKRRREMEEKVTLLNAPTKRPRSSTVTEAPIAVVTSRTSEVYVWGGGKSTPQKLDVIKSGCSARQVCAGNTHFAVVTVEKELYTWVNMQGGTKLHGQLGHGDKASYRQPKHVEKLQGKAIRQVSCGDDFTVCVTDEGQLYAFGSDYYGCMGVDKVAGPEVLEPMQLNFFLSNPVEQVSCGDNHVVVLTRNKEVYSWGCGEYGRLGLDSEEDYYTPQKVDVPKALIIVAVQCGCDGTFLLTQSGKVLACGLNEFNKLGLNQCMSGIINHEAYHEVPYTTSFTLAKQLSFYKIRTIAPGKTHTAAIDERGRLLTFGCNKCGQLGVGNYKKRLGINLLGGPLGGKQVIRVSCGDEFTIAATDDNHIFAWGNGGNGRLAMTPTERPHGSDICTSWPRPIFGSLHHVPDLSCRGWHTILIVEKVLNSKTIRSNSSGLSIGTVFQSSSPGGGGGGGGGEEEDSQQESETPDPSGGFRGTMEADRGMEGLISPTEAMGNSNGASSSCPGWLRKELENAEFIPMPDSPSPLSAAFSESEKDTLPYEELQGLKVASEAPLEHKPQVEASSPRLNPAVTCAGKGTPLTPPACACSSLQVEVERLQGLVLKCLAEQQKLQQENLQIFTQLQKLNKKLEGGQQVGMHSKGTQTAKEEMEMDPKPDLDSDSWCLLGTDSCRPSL
The note with it: at 0.1 µM.

The term inhibition denotes the change of the read-out against control, counted positive when it falls.

On to `Nc1ncnc2occ(-c3ccc(NC(=O)Nc4cccc(C(F)(F)F)c4)cc3)c12`, for which the inhibition worked out at 9.66% in [1]; 7.14% in test [2]; 41.9% in test [3]; 6.56% in test [4]; 7.21% in test [5]; 2.78% in test [6]. The inhibition is 1.33% in test [7], 2.42% in test [8], -0.46% in [9] and 5.7% in test [10].

Regarding `Cc1nnc(-c2ccc(C)c(-c3ccc(C(=O)Nc4cccc(C#N)c4)cc3)c2)o1`, the inhibition in [1] came out at 6.02%; in test [2] it was 1.56%; in [3], 4.44%; in test [4], 3.25%; in test [5] it was 2.64%; in test [6], 1.65%. The inhibition in [7] was determined as 0.35%; in [8] it was 3.44%; in test [9], 3.07%; in [10] it was 5.36%.

Regarding `CCn1c(-c2nonc2N)nc2c(C#CC(C)(C)O)nc(CN3CCCC3)cc21`, the inhibition in test [1] is 30%; in [2], 0.5%; in [3], 2.97%; in [4], -0.01%; in [5], 1.09%; in test [6], 1.01%. The inhibition was -0.68% in test [7], 2.37% in test [8], 0.41% in [9] and -0.93% in test [10].

With `COc1cc2ncn(-c3cc(OCc4ccccc4C(F)(F)F)c(C(N)=O)s3)c2cc1OC`, the inhibition was determined as 5.84% in [1]; 3.95% in [2]; 19.1% in test [3]; 6.41% in [4]; 17.1% in test [5]; 0.15% in test [6]. The inhibition in test [7] is 2.1%; in test [8], 3.29%; in test [9] it was 5.2%; in test [10] it was 16.7%.

Regarding `O=C(Nc1n[nH]c2nc(-c3ccco3)c(Br)cc12)C1CC1`, the inhibition was 3.64% in test [1]; 2.9% in test [2]; 1.85% in test [3]; 4.03% in [4]; 3.85% in test [5]; 3.21% in [6]. Also, the inhibition in [7] worked out at 0.56%; in [8], 4.18%; in test [9], 3.03%; in test [10], 1.02%.

Take `Fc1cccc(COc2ccc(Nc3ncnc4sc(-c5cccs5)cc34)cc2Cl)c1`: the inhibition in [1] was 3.74%; in test [2], 2.04%; in test [3], 2.57%; in test [4], 2.88%; in test [5] it was 1.85%; in [6], -0.49%. Moreover, the inhibition is 1.79% in test [7], -0.09% in [8], 5.03% in test [9] and 1.95% in [10].

Regarding `COc1ccc(COc2ccc(Cc3cnc(N)nc3N)cc2OC)cc1`, the inhibition was -2.21% in [1]; 1.41% in test [2]; 1.56% in [3]; -0.14% in test [4]; -1.4% in [5]; -0.54% in [6]. For the same molecule, the inhibition in [7] was -3.71%; in test [8], 2.81%; in [9] it was 1.75%; in test [10] it was 0.22%.

Take `COC(=O)Nc1nc2cc(Oc3ccc(NC(=O)Nc4cccc(C(=O)O)c4)cc3)ccc2[nH]1`: the inhibition is 3.63% in [1]; 0.04% in test [2]; 2.1% in [3]; -0.46% in test [4]; -6.05% in test [5]; -0.14% in [6]. The inhibition is -0.54% in test [7], -2.43% in [8], -0.18% in [9] and 3.39% in test [10].

The values above are taken from ChEMBL document CHEMBL1961873, “Compounds: GSK PKIS; Assays: Nanosyn kinase panel” (2012).
